# According to paper PMC11062922 (Nature Chemical Biology, 2023):
# Like-named read-outs stand apart in the source and are kept apart here.
# Tests used:
# Set-up in all cases: species or system human, MV4-11 + K-562 + COLO205 + SK-N-BE2 + OVCAR-8
# DJA1 = system: T1, DJA1; conditions: read-out: apparent Kd; compound concentrations: 100 nM and 1000 nM (sheet 'Samples'), CATDS: 0.169109962216623; n = 1
# T1 construct: gene DNAJA1
# GSK3A = conditions: read-out: apparent Kd; compound concentrations: 100 nM and 1000 nM (sheet 'Samples'), CATDS: 0.18190367371529301; n = 1
# GSK3B = conditions: read-out: apparent Kd; compound concentrations: 100 nM and 1000 nM (sheet 'Samples'), CATDS: 0.17248189014097001; n = 1
# ILK = conditions: read-out: apparent Kd; compound concentrations: 100 nM and 1000 nM (sheet 'Samples'), CATDS: 0.13612875725697299; n = 1
# NQO2 = conditions: read-out: apparent Kd; compound concentrations: 100 nM and 1000 nM (sheet 'Samples'), CATDS: 0.173411525016403; n = 1
# PDXK = conditions: read-out: apparent Kd, n = 1
# DDR1 = conditions: read-out: apparent Kd; compound concentrations: 100 nM and 1000 nM (sheet 'Samples'), CATDS: 6.1893327663863601E-2; n = 1
# MAPK10 = conditions: read-out: apparent Kd; compound concentrations: 100 nM and 1000 nM (sheet 'Samples'), CATDS: 0.12322586321359499; n = 1
# MAPK11 = conditions: read-out: apparent Kd; compound concentrations: 100 nM and 1000 nM (sheet 'Samples'), CATDS: 9.0776517139408097E-2; n = 1
# MAPK14 = conditions: read-out: apparent Kd; compound concentrations: 100 nM and 1000 nM (sheet 'Samples'), CATDS: 0.53727809259194403; n = 1
# MAPK8 = conditions: read-out: apparent Kd; compound concentrations: 100 nM and 1000 nM (sheet 'Samples'), CATDS: 8.8413103607242097E-2; n = 1
# MAPK9 = conditions: read-out: apparent Kd; compound concentrations: 100 nM and 1000 nM (sheet 'Samples'), CATDS: 0.12213676583314199; n = 1
# MAPKAPK2 = conditions: read-out: apparent Kd; compound concentrations: 100 nM and 1000 nM (sheet 'Samples'), CATDS: 0.38284273517915801; n = 1
# NLK = conditions: read-out: apparent Kd; compound concentrations: 100 nM and 1000 nM (sheet 'Samples'), CATDS: 7.8409581021953403E-2; n = 1
# PIP4K2C = conditions: read-out: apparent Kd; compound concentrations: 100 nM and 1000 nM (sheet 'Samples'), CATDS: 0.11127151307282; n = 1
# EGFR = conditions: read-out: apparent Kd, n = 1
# DYNC1LI1 = conditions: read-out: apparent Kd; compound concentrations:100 nM and 1000 nM (sheet 'Samples'); n = 1
# GALK1 = conditions: read-out: apparent Kd; compound concentrations:100 nM and 1000 nM (sheet 'Samples'); n = 1
# MAP3K1 = conditions: read-out: apparent Kd; compound concentrations:100 nM and 1000 nM (sheet 'Samples'); n = 1
# MAP4K5 = conditions: read-out: apparent Kd; compound concentrations:100 nM and 1000 nM (sheet 'Samples'); n = 1
# NUAK2 = conditions: read-out: apparent Kd; compound concentrations:100 nM and 1000 nM (sheet 'Samples'); n = 1
# SLK = conditions: read-out: apparent Kd; compound concentrations:100 nM and 1000 nM (sheet 'Samples'); n = 1
# STK10 = conditions: read-out: apparent Kd; compound concentrations:100 nM and 1000 nM (sheet 'Samples'); n = 1
# ERBB3 = conditions: read-out: apparent Kd; compound concentrations:100 nM and 1000 nM (sheet 'Samples'); n = 1
# T10 = system: T2, T10; conditions: read-out: apparent Kd; compound concentrations:100 nM and 1000 nM (sheet 'Samples'); n = 1
# T2 construct: gene NAT10
# RIPK2 = conditions: read-out: apparent Kd, compound concentrations: 100 nM and 1000 nM (sheet 'Samples'), n = 1
# NQO1 = conditions: read-out: apparent Kd; compound concentrations: 100 nM and 1000 nM (sheet 'Samples'), CATDS: 0.34789699583550798; n = 1
# GAK = conditions: read-out: apparent Kd, compound concentrations: 100 nM and 1000 nM (sheet 'Samples'), n = 1
# FECH = conditions: read-out: apparent Kd; compound concentrations: 100 nM and 1000 nM (sheet 'Samples'), CATDS: 0.40591450620250102; n = 1
# PLK1 = conditions: read-out: apparent Kd; compound concentrations: 100 nM and 1000 nM (sheet 'Samples'), CATDS: 0.65086071220868402; n = 1
# EPHA7 = conditions: read-out: apparent Kd; compound concentrations: 100 nM and 1000 nM (sheet 'Samples'), CATDS: 1; n = 1
# NTRK1 = conditions: read-out: apparent Kd; compound concentrations:100 nM and 1000 nM (sheet 'Samples'); n = 1
# EPHB6 = conditions: read-out: apparent Kd, n = 1
# FLT4 = conditions: read-out: apparent Kd; compound concentrations: 100 nM and 1000 nM (sheet 'Samples'), CATDS: 0.213105830255753; n = 1
# MAP2K5 = conditions: read-out: apparent Kd; compound concentrations: 100 nM and 1000 nM (sheet 'Samples'), CATDS: 0.176800836122779; n = 1
# PDGFRB = conditions: read-out: apparent Kd; compound concentrations: 100 nM and 1000 nM (sheet 'Samples'), CATDS: 0.165477129932846; n = 1
# EPHA1 = conditions: read-out: apparent Kd; compound concentrations: 100 nM and 1000 nM (sheet 'Samples'), CATDS: 0.14534883893422801; n = 1
# EPHB3 = conditions: read-out: apparent Kd; compound concentrations: 100 nM and 1000 nM (sheet 'Samples'), CATDS: 9.8269686784854801E-2; n = 1
# FYN = conditions: read-out: apparent Kd; compound concentrations: 100 nM and 1000 nM (sheet 'Samples'), CATDS: 0.110039828887459; n = 1
# RET = conditions: read-out: apparent Kd; compound concentrations: 100 nM and 1000 nM (sheet 'Samples'), CATDS: 0.126385665807943; n = 1
# RIPK3 = conditions: read-out: apparent Kd; compound concentrations: 100 nM and 1000 nM (sheet 'Samples'), CATDS: 0.215705247056383; n = 1
# TGFBR2 = conditions: read-out: apparent Kd; compound concentrations: 100 nM and 1000 nM (sheet 'Samples'), CATDS: 0.121800483782391; n = 1
# [1] = compound concentrations: 100 nM and 1000 nM (sheet 'Samples'), CATDS: 1
# [2] = compound concentrations:100 nM and 1000 nM (sheet 'Samples')
compound,measurement,setting,value
Cn1cc(C2=C(c3cn(C)c4ncccc34)C(=O)NC2=O)c2ccccc21 [RO0271528-000],potency estimated from few doses,DJA1,1330 nM
same,potency estimated from few doses,GSK3A,1150 nM
same,potency estimated from few doses,GSK3B,1280 nM
same,potency estimated from few doses,ILK,2170 nM
same,potency estimated from few doses,NQO2,1260 nM
same,potency estimated from few doses,"PDXK; compound concentrations: 100 nM and 1000 nM (sheet 'Samples'), CATDS: 0.17608898897019801",1230 nM
CS(=O)(=O)N1CCC(n2c(=O)c(Oc3ccc(F)cc3F)cc3cnc(NC4CCOCC4)nc32)CC1 [RO5045977-000],potency estimated from few doses,DDR1,1480 nM
same,potency estimated from few doses,MAPK10,47.7 nM
same,potency estimated from few doses,MAPK11,131 nM
same,potency estimated from few doses,MAPK14,1.11 nM
same,potency estimated from few doses,MAPK8,145 nM
same,potency estimated from few doses,MAPK9,48.9 nM
same,potency estimated from few doses,MAPKAPK2,2.09 nM
same,potency estimated from few doses,NLK,247 nM
same,potency estimated from few doses,PIP4K2C,65.2 nM
Cl.c1ccc(Cn2ncc3cc(Nc4ncnc5ccccc45)ccc32)cc1 [GW273749A],potency estimated from few doses,EGFR; [1],25.4 nM
C[C@@H](Oc1cc(-n2cnc3cc(-c4ccncc4)ccc32)sc1C(N)=O)c1ccccc1Cl [GSK479719A],potency estimated from few doses,DYNC1LI1,1560 nM
same,potency estimated from few doses,GALK1,986 nM
same,potency estimated from few doses,MAP3K1,91.2 nM
same,potency estimated from few doses,MAP4K5,2270 nM
same,potency estimated from few doses,NUAK2,1160 nM
same,potency estimated from few doses,SLK,510 nM
same,potency estimated from few doses,STK10,142 nM
O=C(O[C@H]1CN[C@H](C#Cc2cc3ncnc(Nc4ccc(OCc5cccc(F)c5)c(Cl)c4)c3s2)C1)N1CCOCC1 [GW869810X],potency estimated from few doses,EGFR; [1],72.2 nM
C[C@@H]1CC[C@@H](C(=O)Nc2ccccc2)CN1c1cc(-c2ccc3c(N)n[nH]c3c2)nc(N)n1 [GSK2286062A],potency estimated from few doses,ERBB3,1760 nM
same,potency estimated from few doses,T10,1120 nM
Cn1cncc1-c1cc2c(Nc3ccc(OCc4ccccc4)cc3)ncnc2cn1 [GW281179X],potency estimated from few doses,"EGFR; compound concentrations: 100 nM and 1000 nM (sheet 'Samples'), CATDS: 0.48641322117949298",124 nM
same,potency estimated from few doses,RIPK2; CATDS: 0.514367617378505,111 nM
CC(=O)NCc1cccc(C#Cc2cncnc2Nc2ccc(OCc3cccc(F)c3)c(Cl)c2)c1 [GW807930X],potency estimated from few doses,"EGFR; compound concentrations: 100 nM and 1000 nM (sheet 'Samples'), CATDS: 0.88842612806031096",149 nM
same,potency estimated from few doses,NQO1,2230 nM
C#Cc1cccc(Nc2ncnc3cc(OC)c(OC4CCN(C)CC4)cc23)c1 [BI00007366],potency estimated from few doses,"EGFR; compound concentrations: 100 nM and 1000 nM (sheet 'Samples'), CATDS: 0.27319466125259201",1300 nM
same,potency estimated from few doses,GAK; CATDS: 0.38094365160878402,634 nM
same,potency estimated from few doses,RIPK2; CATDS: 0.36838569788984799,674 nM
NC(=O)c1sc(-n2cnc3ccccc32)cc1OCc1ccccc1F [GSK1024306A],potency estimated from few doses,FECH,2130 nM
same,potency estimated from few doses,PLK1,781 nM
COc1cccc(NC(=O)NCCNc2ccnc(Nc3ccc(F)cc3)n2)c1 [GSK1379879A],potency estimated from few doses,EPHA7,2400 nM
Cl.c1ccc(Cc2nc3ccc(Nc4ncnc5ccccc45)cc3[nH]2)cc1 [GR269666A_KCGS],potency estimated from few doses,EGFR; [2],76 nM
same,potency estimated from few doses,NTRK1,1110 nM
same,potency estimated from few doses,PDXK; [2],1550 nM
Cc1cc(-c2ccco2)cc(C)c1/C=C/c1cncc(-c2nn[nH]n2)c1.Cl [GW458344A],potency estimated from few doses,EPHB6; [2],401 nM
COc1ccc(N2Cc3cnc(Nc4ccccc4)nc3N([C@@H]3CC[C@@H](O)C3)C2=O)cc1 [RO4383596-000],potency estimated from few doses,"EPHB6; compound concentrations: 100 nM and 1000 nM (sheet 'Samples'), CATDS: 0.20218817743622799",1300 nM
same,potency estimated from few doses,FLT4,1170 nM
same,potency estimated from few doses,GAK; CATDS: 0.27304535513380701,756 nM
same,potency estimated from few doses,MAP2K5,1750 nM
same,potency estimated from few doses,PDGFRB,2060 nM
CC(C)(C)c1ccc2nccc(Nc3cccc(O)c3)c2c1 [GW856795X],potency estimated from few doses,EPHA1,443 nM
same,potency estimated from few doses,EPHB3,1450 nM
same,potency estimated from few doses,FYN,960 nM
same,potency estimated from few doses,RET,634 nM
same,potency estimated from few doses,RIPK2; CATDS: 0.476664898558677,52 nM
same,potency estimated from few doses,RIPK3,192 nM
same,potency estimated from few doses,TGFBR2,703 nM
